For 21 compounds, outcome results are on record in PubChem BioAssay (NCATS).

Inconclusive results are not listed. The source made the active and inactive calls. Calls follow the shape of the dose curve; as a rule, active = well fitted curve in either direction with a large enough effect (not every such curve was filed as active); inconclusive = small, poorly fitted or top-dose-only effect, or another doubt; inactive = flat fitted curve, though single readings scatter.

A short description of the test: Stat Signaling Pathway (AID 446).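 Also: ME-180 cervical cancer cells given 40 pM IL-6 alongside compound; SIE-controlled beta-lactamase reporter measured as 460/530 nm FRET emission ratio.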 Particulars: ME-180 (cervical carcinoma) SIE beta-lactamase reporter, IL-6 stimulated, 5 h; series mostly up to 17.2 µM. An outline of the steps: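 Emission at 460 and 530 nm (excitation 405 nm) reports SIE-controlled beta-lactamase in ME-180 cells. Cells received compound with 40 pM IL-6 for 5 hrs at 37 C; data scaled between 300 pM IL-6 and 125 nM JAK-inhibitor controls.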
On to `Cc1cnc(NC(=O)C2=C(O)c3ccccc3S(=O)(=O)N2C)s1`, for which the compound was called inactive.

For `Nc1ccc(S(=O)(=O)Nc2ccnn2-c2ccccc2)cc1`, the compound was classed as inactive.

Take `O=c1[nH]cnc2[nH]ncc12`: the compound was called inactive.

Turning to `CCOC(=O)C1=C[C@@]2(CC)CCCN3CCc4c(n1c1ccccc41)[C@H]32`, the result was inactive.

As for `CN1CCN(CCCN2c3ccccc3Sc3ccc(C(F)(F)F)cc32)CC1`, the call was inactive.

Take `Nc1nc2c(ncn2COCCO)c(=O)[nH]1`: the outcome was inactive.

For the compound `N=c1nc(N2CCCCC2)cc(N)n1O`, the outcome was inactive.

Turning to `CC(C[N+](C)(C)C)OC(N)=O` (stereo unspecified), the compound was classed as inactive.

Take `Clc1cccc(Cl)c1NC1=NCCN1`: the call was inactive.

As to `N#Cc1ccc(C(c2ccc(C#N)cc2)n2cncn2)cc1`, the call was inactive.

For `Cc1oncc1C(=O)Nc1ccc(C(F)(F)F)cc1`, the result was inactive.

Take `Cc1ccccc1C(OCCN(C)C)c1ccccc1` (stereo unspecified): the compound was called inactive.

`NNCCc1ccccc1`: the outcome was inactive.

As to `Nc1nc2ccc(OC(F)(F)F)cc2s1`, the compound was classed as inactive.

With `O=C1CCc2cc(OCCCCc3nnnn3C3CCCCC3)ccc2N1`, the outcome was inactive.

On to `N[C@@H]1CONC1=O`, for which the call was inactive.

On to `NC[C@H](O)c1ccc(O)c(O)c1`, for which the result was inactive.

`CCOC(=O)C1=C[C@]2(CC)CCCN3CCc4c(n1c1ccccc41)[C@@H]32`: the call was inactive.

Turning to `Cc1cn[nH]c1`, the compound was classed as inactive.

Take `C[C@]12CCC(=O)C=C1CC[C@@H]1[C@@H]2[C@@H](O)C[C@@]2(C)[C@H]1CC[C@]2(O)C(=O)CO`: the outcome was inactive.

In the case of `Cc1ccc(N(CC2=NCCN2)c2cccc(O)c2)cc1`, the outcome was inactive.
